# The whole screen tested about 6,200 compounds, of which about 2,900 (47%) were called active. Rule as the data show it: active = inhibition above about 50%; inactive = the rest. So high a share suggests a set chosen from earlier hits. The list shows a part of the results.
# Assay: Mycobacterium tuberculosis growth inhibition, primary screen (AID 1259343)
# Settings: inhibition: at 10 µM, stronger effect = higher value; outcome: 10 uM
row,Structure (SMILES),inhibition
1,COc1cccc(-n2cc(CN(C)Cc3cccc4nonc34)cn2)c1,83.4% (active)
2,CC(C)c1cccc(OCCOc2cccc3cccnc23)c1,58.4% (active)
3,N#Cc1ccc(OS(=O)(=O)c2cccs2)cc1,51.7% (active)
4,Cc1ccnc(N2CCN(c3ncnc4scc(-c5ccc(F)cc5)c34)CC2)c1,3.93% (inactive)
5,CC(=O)c1nnc2c(-c3ccccc3)c(C)nn2c1C,89.5% (active)
6,Cc1ccc(Cl)cc1Nc1ncccc1C(=O)N[C@H]1C[C@H]2CC[C@@H]1C2,9.89% (inactive)
7,Clc1ccc(-c2noc(CSc3ccc(Br)cc3)n2)cc1,66.5% (active)
8,NC(N)=NCc1ccc(Cl)cc1Cl,74.4% (active)
9,O=C1CCCC2=C1C(c1ccncc1)NC(=O)N2Cc1ccccc1 (stereo unspecified),85.2% (active)
10,N#Cc1cc(C(=O)c2cc(Cl)cc(Cl)c2O)cn(-c2nccs2)c1=O,25.4% (inactive)
11,Cc1nn(-c2ccccc2)c2[nH]cc(C(=O)Nc3ccc(N(C)C)cc3)c(=O)c12,29% (inactive)
12,Cc1cc(C)cc(NC(=O)CCC(=O)c2ccc3ccccc3c2)c1,72.2% (active)
13,Cc1cn2nc(Sc3ccc4c(c3)OCCCO4)sc2n1,33.4% (inactive)
14,Cc1ccc(C)c(OCc2n[nH]c(=S)o2)c1,21.7% (inactive)
15,CN(C(=O)CN1CCC(c2cc3ccccc3[nH]2)CC1)C1CC1,-6.34% (inactive)
16,COc1ccc(NC(=O)c2ccc(-c3ccc(C(C)=O)cc3)o2)cn1,-28.8% (inactive)
17,O=C(CCc1ccc(O)cc1)N1CCOC(c2ccc(Cl)cc2)C1 (stereo unspecified),19.6% (inactive)
18,Cc1ccc(C2=NNC(=NCc3ccc4c(c3)OCO4)SC2)s1,18.8% (inactive)
19,Cc1[nH]ncc1CCCNC(=O)Nc1ccc(Cl)c(Cl)c1,-9.82% (inactive)
20,COC(=O)c1ccc(OC)c(CN2N=NC3C(=O)N(c4ccc(OC)c(Cl)c4)C(=O)C32)c1 (stereo unspecified),55.6% (active)
21,CC(C)(C)OC(=O)Nc1cc2ccccc2cc1C(=O)O,79.6% (active)
22,COc1ccccc1-c1c(C)nn2c(NC(C)c3ccccc3)cc(C)nc12 (stereo unspecified),5.58% (inactive)

row,Structure (SMILES),inhibition
1,O=C(COC(=O)c1n[nH]c(=O)c2ccccc12)Nc1ccc2c(c1)CCC2,37.8% (inactive)
2,Clc1ccc2nc(SCc3nnc(C4CCC4)o3)[nH]c2c1,16.7% (inactive)
3,Cc1cc(C)c(S(=O)(=O)NC(C)c2ccccc2)c(C)c1 (stereo unspecified),9.74% (inactive)
4,COc1cccc(-c2cc(C(=O)O)nc3cc(-c4ccc(Cl)cc4)nn23)c1,59.4% (active)
5,O=C(CC(O)(c1ccccc1)C(F)(F)F)N1CCN(Cc2ccc(Cl)cc2)CC1 (stereo unspecified),53.2% (active)
6,COc1ccc(Cl)cc1C(=O)Nc1cc(-c2cccs2)nn1-c1nc(C)cc(=O)[nH]1,96.4% (active)
7,CCCCCCCC(C)=NNc1nc2ccccc2s1,inactive
8,O=C(NC1CC1c1ccccc1)C1(c2ccccc2)CCC1 (stereo unspecified),38.3% (inactive)
9,COc1ccc(Nc2cccc3nonc23)cc1,60.3% (active)
10,CCOC(=O)c1ccccc1Nc1nnc(C(C)(C)C)c(=O)[nH]1,32.2% (inactive)
11,Cc1cc(OCC2CN(C(=O)Cc3cccc(Cl)c3)CCO2)ccc1Cl (stereo unspecified),31% (inactive)
12,CC1CCCC(C)C1NC(=O)Nc1nncc(-c2ccccc2)n1 (stereo unspecified),21.4% (inactive)
13,CSc1ccc(Cn2c(C)c(C(=O)NCc3cccc([N+](=O)[O-])c3)sc2=O)cc1,24.4% (inactive)
14,Cn1c(-c2ccccc2)nnc1C(C#N)C(=O)C1CC=CCC1 (stereo unspecified),93.3% (active)
15,c1ccc(OCCCCn2nnc3ccccc32)cc1,21.5% (inactive)
16,CCc1cccc(NC(=O)Cn2nc3ccc(SC(C)C)nn3c2=O)c1,77.8% (active)
17,CC1COCCN1C(=O)NC(c1cc(F)ccc1F)C1CC1 (stereo unspecified),-42.7% (inactive)
18,CC(Oc1ccc2cc(Br)ccc2c1)C(=O)NC(N)=O (stereo unspecified),80.7% (active)
19,Cc1cc(=O)[nH]c(-n2nc(C)cc2NC(=O)C(c2ccccc2)c2ccccc2)n1,101% (active)
20,CCc1cnc(C)nc1N1CCCC(C(=O)c2ccc(C(F)(F)F)cc2)C1 (stereo unspecified),51.3% (active)
21,Nc1nc(-c2ccc(F)cc2)cs1,90.4% (active)
22,Fc1ccc(Cn2nnc3c(SCc4ccccc4)ncnc32)cc1,93.4% (active)

row,Structure (SMILES),inhibition
1,CN(C)c1cccc(-c2nc3cc(N)ccc3o2)c1,30.8% (inactive)
2,COc1cccc(CN2CCC(C(=O)Nc3ccc(Oc4ccccc4F)cc3)CC2)c1,62.3% (active)
3,COc1ccc(C(=O)Nc2nc(-c3ccccc3)cs2)cc1,22.9% (inactive)
4,Cc1nc(COc2ccc(Oc3nccs3)cc2)oc1C,80% (active)
5,CC1(C(=O)Nc2ccc(F)c(-n3cccc3)c2)CCOCC1,49.2% (inactive)
6,COc1ccc(NC(=O)N2CCN(CCCOC(c3ccc(Cl)cc3)c3ccc(Cl)cc3)CC2)cc1,10.1% (inactive)
7,FCCCN1CCc2onc(-c3ccc(-c4ccccc4)cc3)c2C1,38.4% (inactive)
8,Cc1ccccc1N=C1NN=C(c2ccccc2F)CS1,68.3% (active)
9,COC(=O)CSc1ncnc2c1nnn2-c1ccc(F)cc1,89.9% (active)
10,Cc1cc(=O)[nH]c(-n2nc(C3CC3)cc2NC(=O)c2ccco2)n1,-24.5% (inactive)
11,CCc1nc2sc3c(NCC4CCCO4)ncnc3c2c2c1CCCC2 (stereo unspecified),57.2% (active)
12,O=C(NNC(=O)c1cc(-c2ccccc2)no1)c1ccco1,96% (active)
13,O=C(NN=Cc1ccncc1)c1cc(-c2ccc(Cl)s2)[nH]n1,16.5% (inactive)
14,Cc1nn2c(-c3ccccc3Cl)cc(C(=O)O)nc2c1-c1ccccc1,71.1% (active)
15,O=S(=O)(Nc1cnc(Br)cn1)c1cccc(Cl)c1,10.2% (inactive)
16,CCOC(=O)c1cc([N+](=O)[O-])nn1Cc1ccc(Cl)c(Cl)c1,19.4% (inactive)
17,Cc1ccc(COc2ccc3c(C4CC4)noc3n2)cc1,46.7% (inactive)
18,CCC(=O)Nc1cc(-c2cccs2)nn1-c1nc(C)cc(=O)[nH]1,99.9% (active)
19,CCc1ccc(NC(=O)CNc2ccc(F)c(F)c2F)cc1,96.5% (active)
20,CCCCSc1nnc2c(n1)OC=Nc1ccc(Br)cc1-2,82.3% (active)
21,Nc1nc(Cl)cc(N2CCN(Cc3ccc4c(c3)OCCO4)CC2)n1,6.34% (inactive)
22,Brc1cccc(OCCN2CCc3ccccc3C2)c1,38.6% (inactive)

row,Structure (SMILES),inhibition
1,O=C1CCCCC1Sc1nnc(Nc2ccccc2)s1 (stereo unspecified),6.48% (inactive)
2,O=[N+]([O-])c1c(-n2cccn2)nn(-c2ccccc2)c1C(Cl)Cl,101% (active)
3,OC1(c2ccc(OCc3ccccc3)cc2)CCOCC1,30.5% (inactive)
4,CCN1CCc2c(sc3nc(C4CCCCC4)nc(N4CCNCC4)c23)C1,50.1% (active)
5,S=c1[nH]nc(-c2cccc(Br)c2)o1,62.1% (active)
6,Cc1ccn2c(=O)nc(SCc3ccc(Cl)cc3Cl)nc2c1,31.1% (inactive)
7,N#CC1(NC(=O)c2cnc(-c3ccc4c(c3)OCO4)s2)CCCC1,86.4% (active)
8,CC(C)CCC(=O)C(C#N)c1nnc(-c2ccccc2)n1C (stereo unspecified),85.2% (active)
9,C=Cc1ccc(Cn2c(C)c(C(=O)Nc3ccc(OC)cc3)sc2=O)cc1,2.61% (inactive)
10,COc1ccc(C(=O)N2CCC(C(=O)Nc3cccc(-c4cccc(Cl)c4)c3)CC2)o1,70.5% (active)
11,C=CCN=c1scc(-c2ccc(OC(F)F)cc2)n1N=C(C)c1ccc2c(c1)OCCO2,87% (active)
12,CCOc1ccc(C(=O)Nc2cc(-c3cccs3)nn2-c2nc(C)cc(=O)[nH]2)cc1,93.9% (active)
13,CCc1c(C)nc(-n2nc(C)cc2NC(=O)c2cccc3ccccc23)[nH]c1=O,100% (active)
14,CNC(=O)c1ccc2n1CCN(C(=O)OCc1ccccc1)C2C (stereo unspecified),16.2% (inactive)
15,Cc1ccc(CC(=O)Nc2ccccc2OC2CCCC2)s1,10.8% (inactive)
16,CCOC(=O)c1ccc(N=Cc2c(O)[nH]c(=O)[nH]c2=O)cc1,73.1% (active)
17,Cc1cc(C)cc(Oc2cc(-n3nc(C)cc3C)ncn2)c1,65.7% (active)
18,CC(C)(C)OC(=O)CSc1ncnc2sc3c(c12)CCCC3,75.3% (active)
19,CCCCCCCC1C(C#N)=C(N)SC(N)=C1C#N,93.5% (active)
20,Nc1ccc(-c2ccc(-c3nc(CCCc4ccccc4)no3)cn2)cn1,59.3% (active)
21,FC(F)(F)c1ccnc(NCC2COc3ccccc3O2)n1 (stereo unspecified),96.6% (active)
22,Clc1ccccc1CSCc1csc(Cc2ccc3c(c2)OCO3)n1,11.8% (inactive)

row,Structure (SMILES),inhibition
1,O=C(O)c1cc(O)c2c(c1)C(=O)c1cc(O)cc(O)c1C2=O,91.8% (active)
2,Clc1cccc(C2CCN(Cc3nc(COc4ccccc4)no3)C2)c1 (stereo unspecified),92.9% (active)
3,O=S(=O)(Nc1ccc(F)c(Cl)c1)c1ccc(Br)s1,24.5% (inactive)
4,COc1ccc2cc(C=C3COc4ccccc4C3=O)ccc2c1,-0.42% (inactive)
5,COc1ccc(OCCCCOc2ccc(Br)cc2)cc1,81.2% (active)
6,CCCc1nc2c(c(=O)c3ccccc3n2C)c(=O)n1CCc1ccccc1,-32.5% (inactive)
7,CC1(C)C2(Cl)C(Cl)C(Cl)C(Cl)(C(Cl)Cl)C1(Cl)C2Cl (stereo unspecified),65.2% (active)
8,Cc1ccc(C(=O)OC(C)CN2CCN(C)CC2)cc1 (stereo unspecified),-10.1% (inactive)
9,CCC(Cc1c(I)cc(I)c(N)c1I)C(=O)O (stereo unspecified),84.2% (active)
10,CC(=O)N(C)c1ccc(NC(C)c2ccc(F)c(F)c2)cc1 (stereo unspecified),20% (inactive)
11,Cc1cccc(N/C=c2\c(C)c(C#N)c3nc4ccccc4n3c2=O)c1,-34.9% (inactive)
12,O=S(=O)(Nc1ccccc1Br)c1ccc(Br)s1,83.3% (active)
13,COc1cccc(-c2ccccc2NC(=O)C2CCN(CC3CC=CCC3)CC2)c1 (stereo unspecified),84% (active)
14,O=C1c2ccccc2-c2nn(CN3CCN(c4ccccc4)CC3)c3cccc1c23,31.3% (inactive)
15,O=C(CSc1nncs1)Nc1ccc2oc3ccccc3c2c1,92.2% (active)
16,Cc1ccc(C2(O)CCN(c3noc(-c4ccccc4)n3)CC2)nc1,16.2% (inactive)
17,Cc1ccccc1OCC(=O)N1CCOC(COc2cccc(C(F)(F)F)c2)C1 (stereo unspecified),6.21% (inactive)
18,CC1CC(=NNc2nc3ccccc3s2)CC(C)(C)C1 (stereo unspecified),23.3% (inactive)

# Source: PubChem BioAssay AID1259343 (VanderVen Lab, College of Veterinary Medicine, Cornell …, 2017)
